Screening results as filed in PubChem.
In the library only some 2.2% were active in any assay of this set; here they are far more common.
aSyn yeast inh: qHTS of alpha-syn Inhibitors | Yeast expressing alpha-synuclein, growth rescue, BacTiter-Glo, 24 h | Potency, µM (top dose mostly 46.1 µM), inactives show at the top dose growth rescue (activation), most hits filed as activators | hit rate 0.14% among 370,000 | AID 652106, 2013; note: % of control where 0% means no effect; nearly all actives have a fitted effect of over 65% in size
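Screening used galactose-induced yeast with toxic alpha-synuclein levels, exposed to compound for 24 hr at 30 deg C. Cell growth, read with BacTiter-Glo luminescence, gave the measured signal.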
Mito fusion act: qHTS Assay for Small Molecule Inhibitors of Mitochondrial Division or Activators of Mitochondrial Fusion. S. cerevisiae fusion-defective mutant growth rescue, CellTiterGlo 48 h. Potency, µM (series often up to 46.1 µM), inactives show at the top dose growth rescue (activation), usual class: activators. hit rate 0.23% among 320,000. AID 485298, 2010; note: % of control where 0% means no effect; nearly all actives have a fitted effect of over 45% in size
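Read-out: ATP-based luminescence (CellTiterGlo, 10 min ambient) reporting growth of fusion-defective ts yeast after 48 hours at 37C on glycerol/ethanol YPEG medium in the presence of compound.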
TDP-43 yeast inh: qHTS of TDP-43 Inhibitors; hit rate 1.8% among 410,000; TDP-43 expressing yeast growth rescue, BacTiter-Glo, 24 h; AID 652104, 2013; Potency, µM (top dose mostly 46.1 µM), inactives show at the highest dose growth rescue (activation), hits mostly activators; note: % of control where 0% means no effect; nearly all actives have a fitted effect of over 50% in size
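Luminescence from BacTiter-Glo reports growth of TDP-43-expressing yeast after 24 hr at 30 deg C with compound. Cells were raffinose-pregrown to mid-log, then seeded in galactose medium at OD600=0.02.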
Abeta rescue: qHTS for compounds that reverse cellular toxicity of Amyloid beta (A-beta) peptide in yeast: Primary Screen; yeast expressing A-beta42, growth rescue, OD600, 48 h; response scale: 0% DMSO, 100% iron-clioquinol control; Potency, µM (series often up to 46.1 µM), actives largely listed as activators; hit rate 0.063% among 410,000; note: nearly all actives have a fitted effect of over 55% in size
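Growth rescue measured by 600 nm absorbance after 48 h yeast culture at 30 C with compound. Values normalized between DMSO and an equimolar ferric chloride plus clioquinol control.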
FUS suppressor: qHTS for Suppressors of FUS Proteinopathy: Primary screen using FUS-linked yeast assay. hit rate 0.24% among 390,000. AID 1347120, 2019. S. cerevisiae FUS-expressing, growth rescue, OD600, 24 h. Potency, µM (highest dose often 76.6 µM), usual class: activators;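 note: plate controls were DMSO vehicle for no effect and reference control for full effect; nearly all actives have a fitted effect of over 55% in size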
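Quantitative HTS measuring growth restoration of FUS-toxic yeast. Galactose-induced cells (OD 0.005) were exposed 24hr at 30C to compounds at several concentrations, then absorbance at 600 nm was recorded.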
* = called active by the depositor; i = inactive; ? = inconclusive; · = no result given; [ ] = remark or other dose. Calls come from the whole dose curve; as a rule, active = well fitted curve in the direction sought with a large enough effect; inconclusive = small, poorly fitted or top-dose-only effect, or another doubt; inactive = no such curve, though single readings can be large; an effect the other way counts as inactive or inconclusive. Potency is the fitted concentration of half-maximal effect.

SMILES	aSyn yeast inh	Mito fusion act	TDP-43 yeast inh	Abeta rescue	FUS suppressor
CCN1C(=O)c2ccccc2S(=O)(=O)c2ccc(C(=O)NCc3ccccc3)cc21	·	·	9%	i	i
CC1=C(C(=O)Nc2ccc(C)cc2Cl)C2(CCCCC2)OC1=O	·	·	11µM*	i	i
COc1cccc(C(O)c2nc(-c3ccncc3)cs2)c1 (stereo unspecified)	-5%	·	25%	i	i
COc1ccc(C2=C(C)C(N3CCC(C(=O)Nc4cc(C)ccc4C)CC3)=NS2(=O)=O)cc1	·	·	22%	i	i
O=C(OCC#CCSc1nnc(-c2ccc3ccccc3c2)o1)c1cccs1	·	·	·	·	i
O=C(N/N=C/c1c[nH]c2ccccc12)C1COc2ccccc2O1 (stereo unspecified)	1%	-2%	13%	i	i
Cc1cc(Cl)ccc1OC(C)C(=O)N1CCCN(C(=O)C(C)Oc2ccc(Cl)cc2C)CC1 (stereo unspecified)	?	?	32µM*	i	?
O=C(N/N=C/c1ccc(Cl)cc1)Nc1ccccc1	12%	-7%	2.8µM*	i	i
COc1cccc(-c2nc(SCC(=O)Nc3ccc4c(c3)OCCO4)c(-c3ccc(C)cc3)[nH]2)c1	·	·	20µM*	i	?
COc1ccc(OC(F)(F)F)cc1CC1(C)C(=O)Nc2ccc(-c3ccsc3)cc21 (stereo unspecified)	-37%	·	14µM*	i	i
O=C(Cn1cc(C(=O)C2CCCCC2)c2ccccc21)Nc1ccccc1Cl	·	·	6%	i	i
CCCN1C(=O)C2(c3ccccc31)c1c(oc3ccc(C)cc3c1=O)C(=O)N2CCOC (stereo unspecified)	·	·	18%	i	i
Cc1cccc(C)c1NC(=O)c1ccc(-c2ccc(Cl)cc2Cl)o1	0%	?	21%	i	i
CCOC(=O)c1ccc(N2C(=O)c3[nH]nc(-c4ccc(OC)cc4)c3C2c2ccc(C)cc2)cc1 (stereo unspecified)	·	·	23%	i	?
Cc1ccc(S(=O)(=O)c2c(N)n(Cc3ccco3)c3nc4ccccc4nc23)cc1C	6%	24%	0%	i	25µM*
Cc1cccc(CNC(=O)CCCn2c(=O)c3cccn3c3ccc(F)cc32)c1	·	·	11%	i	i
Cc1cccc(C(=O)N2CCN(c3ncnc4c3cnn4-c3ccccc3)CC2)c1	6%	10%	29%	i	·
Cc1cc(NCc2ccccn2)n2nc(C)c(-c3ccc(Cl)cc3)c2n1	3%	8%	7.1µM*	i	i
Oc1ccc(COC2CCCC2)c2cccnc12	·	3%	·	·	·
CC(C)(C)C(=O)O/N=C1/C(=O)N(c2ccccc2)c2ccccc21	7.1µM*	5%	?	i	i
CC(C)CCNC(=O)c1ccc(Cn2c(SCC(=O)NC(C)C)nc3ccccc3c2=O)cc1	-2%	·	1%	i	i
COC(=O)[C@]12C[C@H](CC(=O)NCc3ccccc3)C(=O)N(Cc3ccc(Cl)cc3Cl)C1=C[C@H](C(C)C)O[C@@H]2C1CC1	·	·	·	·	i
CCc1cccc(NC(=O)C(NS(=O)(=O)c2ccc3nc(C)sc3c2)C(C)C)c1 (stereo unspecified)	·	·	19%	i	i
COc1ccc(CNC(=O)c2ccc3c(c2)N=C(C)c2c(C)ccc(C)c2S3)cc1	12%	·	13µM*	i	?
CC(C)C(=O)N[C@H]1[C@H](O)CCC[C@]12C(=O)N(Cc1ccccc1)c1ccccc12	·	·	·	·	i
SMILES	aSyn yeast inh	Mito fusion act	TDP-43 yeast inh	Abeta rescue	FUS suppressor
COc1ccc(C(=O)NC(=S)NNC(=O)c2c(-c3ccccc3)noc2C)cc1OC	?	-10%	-14%[1.82 µM]	11µM*	i
O=C(Nc1ccccc1)/C(=C/c1ccccc1)c1ccccc1	-6%	1%	13µM*	i	i
S=C1NC2(CCCC2)N=C1c1ccccc1	2%	-13%	30%	·	i
N#Cc1nc(COc2cccc(Cl)c2)oc1NCc1ccco1	-5%	?	?	i	i
COc1ccc(CCNC(=O)C(=O)NCC(c2ccc3c(c2)OCO3)N2CCOCC2)cc1 (stereo unspecified)	·	·	-8%	i	i
COc1ccc(NC(=O)c2cc(-c3cc(F)ccc3OC)n[nH]2)cn1	-23%	·	20µM*	i	i
Cc1cccc(N2CCN(C(=O)C3CCCN(C(=O)c4cc5sccc5n4C)C3)CC2)c1C (stereo unspecified)	·	·	0%	i	?
Brc1ccc(OCc2nc(-c3ccccn3)n[nH]2)cc1	?	-4%	16µM*	i	i
COc1cccc(NC(=O)C(Cc2ccccc2)n2cccc2)c1 (stereo unspecified)	8%	20%	13µM*	i	i
COc1ccc(CNC(=O)c2ccc3c(Cl)c4c(nc3c2)CCCC4)c(OC)c1	·	·	20µM*	i	i
COc1ccc([N+](=O)[O-])c(C=CC(=O)c2ccccn2)c1	20µM*	·	2.8µM*	i	i
CN(C)c1ccc(/C=C/c2ccnc3ccccc23)cc1Br	18%	·	·	·	·
COc1ccc2c(c1)CCCN2C(=O)C1CCCN(S(=O)(=O)c2c(C(C)C)cc(C(C)C)cc2C(C)C)C1 (stereo unspecified)	·	·	·	·	i
CSc1ccc(CC2C(=O)Nc3ccccc32)cc1 (stereo unspecified)	·	·	13µM*	i	i
O=C1c2ccccc2C(=O)N1C/C=C/CN1C(=O)c2ccccc2C1=O	·	-2%	·	·	·
O=C(OCc1nc2ccsc2c(=O)[nH]1)c1ccc(Cl)s1	1%	-14%	18µM*	i	i
COc1ccccc1-c1nn2c(-c3cc(C)[nH]n3)nnc2s1	-9%	·	·	·	·
CC(O)(c1ccccc1)c1nc(-c2ccncc2)cs1 (stereo unspecified)	0%	·	-13%	i	i
CC(=O)c1cccc(OCC(=O)Nc2ccccc2N2CCOCC2)c1	0%	9%	22µM*	i	i
NC(=O)C1=CN(C2OC(COP(=O)(O)OP(=O)(O)OC[C@H]3O[C@@H](n4cnc5c(N)ncnc54)[C@H](OP(=O)(O)O)[C@@H]3O)C(O)C2O)C=CC1 (stereo partly specified)	-2%	-1%	·	·	·
CC1(C(=O)NS(=O)(=O)Cc2ccccc2)CCN1C(=O)c1ccc(C2CCCCC2)cc1 (stereo unspecified)	-46%	·	20µM*	i	i
Cc1oc2ccc(O)c(CN3CCCC(C)C3)c2c1C(=O)Nc1ccccc1 (stereo unspecified)	·	·	23%	i	i
CC(C)C(=O)Nc1sc2c(c1C#N)CCCCC2	8%	10%	13µM*	i	i
COc1ccc(Br)c(C(=O)OCC(=O)NC2CCCCCCC2)c1	27%	·	?	i	i
